From PubChem BioAssay (NCATS)
Records with an inconclusive call do not appear. Calls of active or inactive are those of the source. Unless noted, the call rests on the fitted dose curve.

Key:
[1] = qHTS for Inhibitors of the Functional Ribonucleoprotein Complex (vRNP) of Lassa (LASV) Arenavirus: LASV Primary Screen - GLuc reporter signal (AID 1347082; calls by dose curve; tested in HEK293 reporter line; further: nearly all actives have a fitted effect of over 60% in size; on activity change, negative = inhibition: series mostly up to about 57 µM)
[2] = qHTS for Inhibitors of the Functional Ribonucleoprotein Complex (vRNP) of Lassa (LASV) Arenavirus: Viability assay - alamar blue signal for LASV Primary Screen (AID 1347083; calls by dose curve; tested in HEK293 reporter line; further: nearly all actives have a fitted effect of over 80% in size; on activity change, negative = reduced viability: series mostly up to about 57 µM)
[3] = qHTS for Inhibitors of the Functional Ribonucleoprotein Complex (vRNP) of Lymphocytic Choriomeningitis Arenaviruses (LCMV): Viability assay - alamar blue signal for LCMV Primary Screen (AID 1347085; calls by dose curve; tested in HEK293 reporter line; further: nearly all actives have a fitted effect of over 80% in size; on activity change, negative = lower viability: series mostly up to about 57 µM)
[4] = target: Nucleoprotein (Lymphocytic choriomeningitis virus (strain Armstrong)) (UniProt P09992); test: qHTS for Inhibitors of the Functional Ribonucleoprotein Complex (vRNP) of Lymphocytic Choriomeningitis Arenaviruses (LCMV): LCMV Primary Screen - GLuc reporter signal (AID 1347086); further: nearly all actives have a fitted effect of over 70% in size; on activity change, negative = inhibition: series mostly up to about 57 µM
Chain of Nucleoprotein (Lymphocytic choriomeningitis virus (strain Armstrong)) (P09992 whole entry, looked up): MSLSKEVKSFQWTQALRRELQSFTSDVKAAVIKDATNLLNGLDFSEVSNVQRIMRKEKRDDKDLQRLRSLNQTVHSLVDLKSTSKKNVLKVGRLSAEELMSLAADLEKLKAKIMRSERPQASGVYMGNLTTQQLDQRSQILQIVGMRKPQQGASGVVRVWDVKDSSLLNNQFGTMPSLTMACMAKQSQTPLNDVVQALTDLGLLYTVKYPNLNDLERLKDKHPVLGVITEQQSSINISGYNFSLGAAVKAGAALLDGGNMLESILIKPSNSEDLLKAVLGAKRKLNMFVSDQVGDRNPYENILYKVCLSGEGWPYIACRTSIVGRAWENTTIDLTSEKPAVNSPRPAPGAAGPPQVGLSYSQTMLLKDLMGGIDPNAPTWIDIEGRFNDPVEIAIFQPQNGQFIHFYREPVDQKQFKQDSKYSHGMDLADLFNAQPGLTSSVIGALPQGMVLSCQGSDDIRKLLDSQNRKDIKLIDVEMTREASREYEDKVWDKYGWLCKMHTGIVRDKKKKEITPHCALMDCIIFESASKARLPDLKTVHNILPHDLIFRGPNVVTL
On the % scale 0 is the no-effect control and ±100 the full control effect; potency means the concentration at half of the fitted maximal effect.

CC1(C)CCC[C@@](C)([C@H]2CC[C@]3(C)[C@@H]2[C@H](O)CC2[C@@]4(C)CC[C@H](O)C(C)(C)[C@@H]4[C@@H](O)C[C@]23C)O1 (stereo not given in full)
inactive: Potency [1] | Potency [2] | Potency [3] | Potency [4]

CC(C)(C)c1ccccc1
inactive: Potency [1] | Potency [2] | Potency [3] | Potency [4]

O=C(Nc1cccc(C(F)(F)F)c1)Nc1cc(S(=O)(=O)NC2CC2)ccc1-c1ccsc1
inactive: Potency [1] | Potency [2] | Potency [3] | Potency [4]

COc1c2c(c(OC)c3c1c(=O)c1ccccc1n3C)OCO2
inactive: Potency [1] | Potency [2] | Potency [3] | Potency [4]

COC(=O)C1C(O)CC2CCC1N2C (stereo not given)
inactive: Potency [1] | Potency [2] | Potency [3] | Potency [4]

CC[C@@H]1C=C(C)C[C@H](C)C[C@H](OC)[C@H]2O[C@@](O)(C(=O)C(=O)N3CCCC[C@@H]3C(=O)O[C@H](C(C)=C[C@@H]3CC[C@H](Cl)[C@H](OC)C3)[C@H](C)[C@@H](O)CC1=O)[C@H](C)C[C@H]2OC
inactive: Potency [1] | Potency [2] | Potency [3] | Potency [4]

CCOC(=O)c1ccccc1
inactive: Potency [1] | Potency [2] | Potency [3] | Potency [4]

COc1c2ccc(OCC/C(C)=C/C(=O)C=C(C)C)cc2nc2occc12
inactive: Potency [1] | Potency [2] | Potency [3] | Potency [4]

CCCCCc1cccc(=O)o1
inactive: Potency [1] | Potency [2] | Potency [3] | Potency [4]

CC1OCCC1=O (stereo not given)
inactive: Potency [1] | Potency [2] | Potency [3] | Potency [4]

CCc1ccc(C=C2SC(=S)NC2=O)cc1
inactive: Potency [1] | Potency [2] | Potency [3] | Potency [4]

C=C(CC[C@@H](O)C(C)(C)O)[C@H]1CC[C@]2(C)[C@@H]1CCC1[C@@]3(C)CC[C@H](O)C(C)(C)C3CC[C@]12C (stereo not given in full)
inactive: Potency [1] | Potency [2] | Potency [3] | Potency [4]

CC1=CC[C@H](CC=O)C1(C)C
inactive: Potency [1] | Potency [2] | Potency [3] | Potency [4]

OCCNC1CCCc2c1[nH]c1ccc(-c3ccccc3)cc21 (stereo not given)
inactive: Potency [1] | Potency [2] | Potency [3] | Potency [4]

Cn1c(N2CCCCS2(=O)=O)nc(C(=O)NCc2ccc(F)cc2)c(O)c1=O
inactive: Potency [1] | Potency [2] | Potency [3] | Potency [4]

CCn1c(-c2nonc2N)nc2cncc(CNC3CCNCC3)c21
active: Potency [1] 24.3 µM | Potency [2] 17.2 µM | Potency [3] 24.3 µM | Potency [4] 38.5 µM

OC[C@H]1O[C@@H](O[C@@H]2OC=C[C@H]3[C@H](O)[C@@H]4O[C@]4(CO)[C@@H]23)[C@H](O)[C@@H](O)[C@@H]1O
inactive: Potency [1] | Potency [2] | Potency [3] | Potency [4]

COC(=O)C1(Cc2ccc(O)cc2)OC(=O)C(O)=C1c1ccc(O)cc1 (stereo not given)
inactive: Potency [1] | Potency [2] | Potency [3] | Potency [4]

CC(C)(O)[C@H](O)COc1c2occc2cc2ccc(=O)oc12
inactive: Potency [1] | Potency [2] | Potency [3] | Potency [4]

COc1cc(C)cc(O)c1
inactive: Potency [1] | Potency [2] | Potency [3] | Potency [4]

CCCCCCCCCCCCCC
inactive: Potency [1] | Potency [2] | Potency [3] | Potency [4]

C[C@@H](O)CCC[C@H](O)/C=C/[C@@H]1[C@@H](C/C=C\CCCC(=O)O)[C@@H](O)C[C@H]1O
inactive: activity change, negative = inhibition [1] -12.1% [at 0.757 µM] | activity change, negative = reduced viability [2] -24.9% [at 0.757 µM] | activity change, negative = lower viability [3] -64.4% [at 0.757 µM] | activity change, negative = inhibition [4] -26.1% [at 0.757 µM]

COc1ccc(-c2coc3cc(O[C@@H]4O[C@H](CO)[C@@H](O)[C@H](O)[C@H]4O)c(OC)cc3c2=O)cc1
inactive: Potency [1] | Potency [2] | Potency [3] | Potency [4]

CC(C)=CCC/C(C)=C/COc1c2occc2cc2ccc(=O)oc12
inactive: Potency [1] | Potency [2] | Potency [3] | Potency [4]

CCCCCCC(CO)CCCC (stereo not given)
inactive: Potency [1] | Potency [2] | Potency [3] | Potency [4]

O=C1c2ccccc2C(=O)c2c(O)c(O)cc(O)c21
inactive: Potency [1] | Potency [2] | Potency [3] | Potency [4]

CC(C)=CCC/C(C)=C/COC=O
inactive: Potency [1] | Potency [2] | Potency [3] | Potency [4]

CCCCCC(=O)CC
inactive: Potency [1] | Potency [2] | Potency [3] | Potency [4]

CCCC(=O)OC/C=C(\C)CCC=C(C)C
inactive: Potency [1] | Potency [2] | Potency [3] | Potency [4]

COC(=O)C(O)C(O)(CCC(C)C)C(=O)OC1C(OC)=CC23CCCN2CCc2cc4c(cc2C13)OCO4 (stereo not given)
inactive: Potency [1] | Potency [2] | Potency [3] | Potency [4]

Cc1nc(Nc2n[nH]c3c2CN(C(=O)N[C@H](CN(C)C)c2ccccc2)C3(C)C)c2sccc2n1
active: Potency [1] 7.69 µM | Potency [2] 0.193 µM | Potency [3] 0.0968 µM | Potency [4] 8.63 µM

CCCCC/C=C\C=C\C(=O)OCC
inactive: Potency [1] | Potency [2] | Potency [3] | Potency [4]

CCCCCCCCCCCCCCCCCCOS(=O)(=O)O
inactive: Potency [1] | Potency [2] | Potency [3] | Potency [4]

Cc1c(-c2cccc3c(CCCOc4cccc5ccccc45)c(C(=O)O)n(Cc4cccnc4)c23)c(COc2ccc(N3CCN([S+](=O)([O-])N(C)C)CC3)cc2)nn1C
inactive: Potency [1] | Potency [2] | Potency [3] | Potency [4]

CC(C=CC(O)=C1C(=O)CNC1=O)=C[C@@H](C)C1OC2(C)OC(C(=O)C3O[C@@]32C)C1C (stereo not given in full)
inactive: Potency [1] | Potency [2] | Potency [3] | Potency [4]

CC1(C)OC(=O)C=C[C@]2(C)[C@H]3CC[C@@]4(C)[C@H](c5ccoc5)OC(=O)[C@H]5O[C@]54[C@]3(C)C(=O)C[C@@H]12
inactive: Potency [1] | Potency [2] | Potency [3] | Potency [4]

O=C(O)C=C(Br)Br
inactive: Potency [1] | Potency [2] | Potency [3] | Potency [4]

COc1cc2c(cc1OC)C(C(=O)c1ccc(OC)c(OC)c1O)=NCC2
inactive: Potency [1] | Potency [2] | Potency [3] | Potency [4]

CC(C)=CCC/C(C)=C/C(=O)O
inactive: Potency [1] | Potency [2] | Potency [3] | Potency [4]

CCCCCC1CCCC(=O)O1 (stereo not given)
inactive: Potency [1] | Potency [2] | Potency [3] | Potency [4]

Cc1[nH]c(C=C2C(=O)Nc3ccc(S(=O)(=O)N(C)c4cccc(Cl)c4)cc32)c(C)c1C(=O)N1CCN(C)CC1
inactive: Potency [1] | Potency [2] | Potency [3] | Potency [4]

COC1=CC(=O)CC(C)C12Oc1cc(OC)cc(OC)c1C2=O (stereo not given)
inactive: Potency [1] | Potency [2] | Potency [3] | Potency [4]

C=C1C(=O)OC2C=C(CO)CCC=C(CO)CC(OC(=O)C(C)C)C12 (stereo not given)
inactive: Potency [1] | Potency [2] | Potency [3] | Potency [4]

COc1c2ccoc2nc2c(OC)c(O[C@@H]3O[C@H](C)[C@@H](O)[C@@H](O)[C@H]3O)ccc12
inactive: Potency [1] | Potency [2] | Potency [3] | Potency [4]

C[C@@H](O)[C@H]1O[C@]2(C)CCC[C@H]1O2
inactive: Potency [1] | Potency [2] | Potency [3] | Potency [4]

Oc1cc(O)cc(-c2cc3ccc(O)cc3o2)c1
inactive: Potency [1] | Potency [2] | Potency [3] | Potency [4]

COc1cc(CCC(C)=O)ccc1O
inactive: Potency [1] | Potency [2] | Potency [3] | Potency [4]

CC(C)CCCCCCCCCCCCC(=O)NCC(=O)NC1C(O)C(O)C(Nc2ncnc3nc[nH]c23)OC1C(O)CO (stereo not given)
inactive: Potency [1] | Potency [2] | Potency [3] | Potency [4]

COc1c2c(cc3oc(C)cc(=O)c13)OC(C(C)(C)OC1OC(CO)C(O)C(O)C1O)C2 (stereo not given)
inactive: Potency [1] | Potency [2] | Potency [3] | Potency [4]

CC(=O)Oc1ccc2c(=O)c(-c3ccccc3)c(C)oc2c1
inactive: Potency [1] | Potency [2] | Potency [3] | Potency [4]

COC(=O)c1ccc(OC)cc1
inactive: Potency [1] | Potency [2] | Potency [3] | Potency [4]

COc1cc(N2CCN(C)CC2)ccc1Nc1nc(N)c(C(=O)c2c(Cl)cccc2Cl)s1
inactive: Potency [1] | Potency [2] | Potency [3] | Potency [4]

C=CC[C@]12C=C(OC)C(=O)C=C1O[C@@H](c1ccc3c(c1)OCO3)[C@H]2C
inactive: Potency [1] | Potency [2] | Potency [3] | Potency [4]

CCCCC(C)/C=C(C)/C=C(\C)C(=O)NC1=CC(O)(/C=C/C=C/C=C/C(=O)NC2=C(O)CCC2=O)C2OC2C1=O (stereo not given)
inactive: Potency [1] | Potency [2] | Potency [3] | Potency [4]

C/C(=C\COc1c2ccoc2cc2oc(=O)ccc12)CCC(O)C(C)(C)O (stereo not given)
inactive: Potency [1] | Potency [2] | Potency [3] | Potency [4]

COC(=O)c1c(C)cc(O)c(C)c1O
inactive: Potency [1] | Potency [2] | Potency [3] | Potency [4]

COc1cc(/C=C/c2ccccc2)cc(OC)c1
inactive: Potency [1] | Potency [2] | Potency [3] | Potency [4]

O=C(c1ccccc1)N1CCCCC1
inactive: Potency [1] | Potency [2] | Potency [3] | Potency [4]

COc1cc(=O)n(C)c2c(OCC3OC(C)(C)OC3(C)C)cccc12 (stereo not given)
inactive: Potency [1] | Potency [2] | Potency [3] | Potency [4]

CC1=C(C=O)C(C)(C)CCC1
inactive: Potency [1] | Potency [2] | Potency [3] | Potency [4]
